This assay addresses 5-hydroxytryptamine receptor 2A (Homo sapiens) (UniProt P28223). In words: 5-hydroxytryptamine receptor 2A (HTR2A) small molecule antagonists, cell-based qHTS assay (AID 1963586). Further: nearly all actives have a fitted effect of over 45% in size. The following applies: HTR2A-CHO cells, DOI-induced calcium flux, fluorescence; series mostly up to 61.5 µM. Put shortly:
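CHO cells stably expressing human HTR2A were plated for 18 h at 37 C, then loaded with calcium dye for 1 h. Compounds were preincubated 5 min at room temperature before DOI (4 nM solution) was added. Kinetic fluorescence was read for 3 min.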

Records with an inconclusive call do not appear. Entries that show only a call come without a potency. More than one record can exist for a structure, and the calls need not agree. Active and inactive are the calls of the source. The call rests on the fitted dose curve.
Potency means the concentration at half of the fitted maximal effect.

5-hydroxytryptamine receptor 2A (Homo sapiens), sequence (P28223 whole entry, looked up): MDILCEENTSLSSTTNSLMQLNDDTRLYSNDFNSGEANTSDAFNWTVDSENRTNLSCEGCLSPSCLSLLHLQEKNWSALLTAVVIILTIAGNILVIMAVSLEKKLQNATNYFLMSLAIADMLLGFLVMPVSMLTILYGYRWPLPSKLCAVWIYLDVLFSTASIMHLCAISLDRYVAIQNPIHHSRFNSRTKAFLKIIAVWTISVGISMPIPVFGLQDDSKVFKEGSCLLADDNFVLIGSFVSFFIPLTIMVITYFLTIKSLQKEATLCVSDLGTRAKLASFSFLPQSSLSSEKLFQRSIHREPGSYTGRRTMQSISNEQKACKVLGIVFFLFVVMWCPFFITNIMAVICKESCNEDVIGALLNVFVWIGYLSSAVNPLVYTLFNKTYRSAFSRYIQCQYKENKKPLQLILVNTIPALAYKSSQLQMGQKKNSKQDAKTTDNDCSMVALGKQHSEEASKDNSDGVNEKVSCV

For the compound `CCCO[Si](OCCC)(OCCC)OCCC`, the Potency result was “inactive”.
Same read-out and setting: the same measure for `CC(O)Cn1cnc2c1c(=O)n(C)c(=O)n2C` (stereo not drawn): “inactive”.
Same read-out and setting: the same measure for `CCCCCCCCCOS(=O)(=O)O`: “inactive”; for `O=[N+]([O-])c1ccc(CCO)cc1`: “inactive”.
Still for that read-out and setting: the same measure for `OCc1ccccc1O`: “inactive”; for `CCc1ccc(C)nc1`: “inactive”.
In the case of `CC1=CCC(=O)O1`, the Potency result is “inactive”.
Same read-out and setting: the value for `CSCCC=O` was “inactive”.
For the compound `CCOc1ccccc1C(N)=O`, the Potency entry is “inactive”.
As to `CNc1ccccc1`, the Potency result is “inactive”.
For the compound `CC(=O)O[C@@H]1C[C@@H]2CC[C@@]1(C)C2(C)C`, the Potency result was “inactive”.
For the compound `Cc1cc(N)no1`, the Potency entry is “inactive”.
For `CCOC(C)(C)C`, the Potency result was “inactive”.
On the same count and under the same terms, the same measure for `CCCOCCC`: “inactive”.
For `NC[C@H]1O[C@H](O[C@H]2[C@H](O)[C@@H](O[C@H]3O[C@H](CO)[C@@H](O)[C@H](N)[C@H]3O)[C@H](N)C[C@@H]2N)[C@H](N)[C@@H](O)[C@@H]1O`, the activity, negative = inhibition is 6.4% [at 12.7 µM] (inactive).
For the compound `CCOC(=O)c1ccc(C)cc1`, the Potency result is “inactive”.
Still for that read-out and setting: the same measure for `CC(=O)O[C@@H]1CC2C3CCc4cc(OC(=O)c5ccccc5)ccc4C3CCC2(C)[C@H]1OC(C)=O` (stereo partly drawn): “inactive”.
Still for that read-out and setting: the same measure for `N#Cc1ccc(C2CCCc3cncn32)cc1` (stereo not drawn): “inactive”; for `c1coc(CNc2ncnc3nc[nH]c23)c1`: “inactive”; for `Cc1ccc(S(=O)(=O)NC(=O)NC2CCCC2)cc1`: “inactive”.
The same measure, in the same setting: the value for `CN(C)c1cc(NC(=O)CNC(C)(C)C)c(O)c2c1C[C@H]1C[C@H]3[C@H](N(C)C)C(=O)C(C(N)=O)=C(O)[C@@]3(O)C(=O)C1=C2O` was “inactive”.
Turning to `Cc1[nH]cnc1-c1ccc(Cl)cc1`, the Potency result is “inactive”.
In the case of `NCC1(Cc2noc(=O)[nH]2)CCCCC1`, the Potency result was “inactive”.
The same measure, in the same setting: the value for `CCOC(=O)c1ccc(O)c(O)c1` was “inactive”.
Still for that read-out and setting: the same measure for `CCC(C)(C)C1CCC(OC)CC1` (stereo not drawn): “inactive”; for `O=C1OC[C@H](Cc2cccc(O)c2)[C@H]1Cc1cccc(O)c1`: “inactive”; for `CCCCCCCCSCCO`: “inactive”.
On to `C=CC(=O)CC`, for which the Potency result was “inactive”.
With `COC(=O)CCC(=O)O`, the Potency result is “inactive”.
Same read-out and setting: the same measure for `C=C(C)C(=O)OCCC(F)(F)C(F)(F)C(F)(F)C(F)(F)C(F)(F)C(F)(F)F`: “inactive”.
Turning to `CC(=O)OCCOCCOCCOC(C)=O`, the Potency entry is “inactive”.
On the same count and under the same terms, the same measure for `COc1cc(N)c(Cl)cc1C(=O)NC1CCN(Cc2ccccc2)CC1`: 1.83 µM (active); for `CCCCCC(=O)O[C@]1(C(C)=O)CC[C@H]2[C@@H]3CCC4=CC(=O)CC[C@]4(C)[C@H]3CC[C@@]21C`: “inactive”; for `Oc1ccc(Cl)cc1Sc1cc(Cl)ccc1O`: 29.7 µM (active) and inactive.
Take `O=C(c1ccc(O)cc1O)c1ccc(O)cc1O`: the Potency entry was “inactive”.
The same measure, in the same setting: the same measure for `CC(C)CCOCCC(C)C`: “inactive”; for `CCCc1cc(C(N)=S)ccn1`: “inactive”.
Take `CCCCC(CC)COC(=O)c1ccc(O)cc1` (stereo not drawn): the Potency is 37.5 µM (active).
Still for that read-out and setting: the value for `Cc1ccc(-c2ccccc2)cc1` was “inactive”; that for `O=C(O)CC(=O)O` was “inactive”; that for `CCCCC/C=C/C=C/C=O` was “inactive”.
Still for that read-out and setting: the same measure for `CC1=C(O)C(=O)OC1C` (stereo not drawn): “inactive”; for `Nc1ncnc2c1ncn2Cc1c(F)cccc1Cl`: “inactive”.
In the case of `NC(=O)c1ccccc1N`, the Potency result is “inactive”.
On the same count and under the same terms, the value for `NNS(=O)(=O)c1ccc(Oc2ccc(S(=O)(=O)NN)cc2)cc1` was “inactive”.
On the same count and under the same terms, the same measure for `CC1CNCC(C)O1` (stereo not drawn): “inactive”; for `CCC(C)=O`: “inactive”.
Same read-out and setting: the same measure for `O=C1NC2NC(=O)NC2N1` (stereo not drawn): “inactive”.
On to `O=C(O)c1cccc(C[C@@H]2COc3ccc(OCc4nc5cc(F)ccc5s4)cc3[C@@H]2O)c1`, for which the Potency entry is “inactive”.
The same measure, in the same setting: the value for `CC(=O)/C=C/C1C(C)=CCC(C)C1(C)C` (stereo not drawn) was “inactive”.
Same read-out and setting: the same measure for `FC(F)(F)c1ccccc1Cl`: “inactive”; for `CC(C)CCO`: “inactive”; for `CCO/C([O-])=N/c1c[n+](N2CCOCC2)no1`: “inactive”.
Same read-out and setting: the same measure for `CC(=O)N1CCN(c2ccc(O)cc2)CC1`: “inactive”; for `CN(C)CCCNCCCN(C)C`: “inactive”.
For `CC(C)CCCCCCc1ccc(O)cc1`, the Potency is 34 µM (active).
`Cc1cn([C@H]2C[C@H](F)[C@@H](CO)O2)c(=O)[nH]c1=O`: the Potency entry was “inactive”.
Same read-out and setting: the value for `O=C(CCN1CCN(CCO)CC1)N1c2ccccc2Sc2ccc(C(F)(F)F)cc21` was “inactive”.
For `CCCCCCCCCCCCCCCCI`, the activity, negative = inhibition is -0.251% [at 12.7 µM] (inactive).
As for `OCC1(CO)COCOC1`, the Potency entry was “inactive”.
The same measure, in the same setting: the same measure for `O=C(O)CCCCCCCCCCCC(=O)O`: “inactive”.
On the same count and under the same terms, the value for `O=C(O)c1ccccc1-n1cc(C(=O)O)c(=O)c2cc(Nc3c(F)cc(F)cc3Cl)c(Cl)cc21` was “inactive”; that for `C=CCOc1cc(Cl)ccc1C(=O)NCCN(CC)CC` was “inactive”.
For the compound `CCCCCCCCCCCC(=O)OCC(C)OC(=O)CCCCC(=O)O` (stereo not drawn), the Potency result is “inactive”.
For `c1cnc2cc3c(cc2n1)C1CNCC3C1`, the Potency entry was “inactive”.
Still for that read-out and setting: the value for `Clc1nc(Cl)c(Cl)c(Cl)c1Cl` was “inactive”; that for `CC(C)C(=O)C(C)C` was “inactive”.
Consider `CCC(C)C1N=C(C)C(C)S1` (stereo not drawn), for which the Potency result was “inactive”.
In the case of `NCc1cccc(CN)c1`, the Potency entry was “inactive”.
Regarding `Cc1ccc(C(=O)O)cc1`, the Potency result was “inactive”.
Same read-out and setting: the same measure for `N[C@@H](CCC(=O)Nc1ccc([N+](=O)[O-])cc1)C(=O)O`: “inactive”; for `C=CC(=O)NCOCC(C)C`: “inactive”; for `CCCCCCCCCCCCCCO`: “inactive”.
